Source: PubChem BioAssay (several laboratories)
BoNT A protease – BoNT A light chain protease inhibition; multiplex microsphere protease substrate cleavage, flow cytometry; inhibition, % at 10 µM; actives 0.17% (n = 360,000); AID 588499
BoNT-F LC inh – inhibitors of Botulinum neurotoxin F light chain protease. actives 0.22% (n = 360,000). AID 588497. inhibition, % at 10 µM. Multiplex microsphere protease cleavage assay, flow cytometry; in the data active means inhibition above about 35%, passing the limit was not always enough; inconclusive means no clear call, values can overlap the other calls
BH1578 lux ind – inducers of Vibrio cholerae quorum light production without autoinducers. V. cholerae BH1578 lux reporter, luminescence, 6 h. AID 588436. activation, % at 18.7 µM. actives 0.16% (n = 350,000); in the data active means activation mostly above about 9.7%, no sharp cut-off; inconclusive means no clear call, values can overlap the other calls; inactive means mostly below about 3.7%
Autofluor counter – flagged as autofluorescent in microsphere protease counterscreen | AID 624483 | compound autofluorescence counterscreen, microsphere flow cytometry; stronger effect = higher value | actives 3.1% (n = 360,000) | fluorescence intensity (concentration not given with the values); in the data active means fluorescence intensity above about 16000; inconclusive means no clear call, values can overlap the other calls
Anthrax LF inh2 – anthrax lethal factor protease inhibition; P15917; multiplex microsphere protease cleavage assay, LF; inhibition, % at 10 µM; actives 0.12% (n = 360,000)
Each line names hits and unclear results; the compound was inactive in the other large screens. The list is not random: actives were taken first. Their share in the collection is about 3.5%. Unless noted, no stated cut-off is given here; in the data, active means inhibition above about 30%; inconclusive means no clear call, values can overlap the other calls; inactive means below that.

CCc1ccccc1N1C(=O)c2cccc3c(N4CCOCC4)c([N+](=O)[O-])cc(c23)C1=O	Autofluor counter 24654
Cc1cccc(NC(=O)C(C)Sc2nc3nc(C)cc(C)n3n2)c1 (configuration not stated)	none
C=C(C)CSC1=C(C#N)C(c2ccccc2Cl)CC(=O)N1 (configuration not stated)	Autofluor counter 23035
COC(=O)C1=C(C)Nc2nnnn2C1c1ccccc1Cl (configuration not stated)	BoNT-F LC inh inconclusive
COCCNC(=O)c1onc(CSc2ccc(F)c(F)c2)c1C(=O)NCCOC	none
Cn1c(=O)oc2cc(S(=O)(=O)NCCC(=O)N3CC=C(c4ccccc4)CC3)ccc21	Autofluor counter 23639
C=CCn1c(O)c(C(CC)=NCCCO)c(=O)[nH]c1=O	none
COC(CNC(=O)c1ccc2c(c1)nc(C)n2-c1ccc(F)c(F)c1)OC	Autofluor counter 22581
CC(=O)NCCn1c(SCc2ccc(C)cc2C)nc2ccccc2c1=O	Autofluor counter 23483
CC1CCCN(C(=O)COC(=O)C2CCN(S(=O)(=O)c3ccc4c(c3)OCCO4)CC2)C1 (configuration not stated)	none
Cc1cc(Nc2ccccc2)nc(-c2ccccc2O)n1	none
CCCCNC(=O)CCC(=O)Nc1ccc2nc(N3CCC(C)CC3)cc(C)c2c1	none
CCOc1cc(C)nc(Oc2ccc(=O)[nH]n2)n1	BoNT A protease inconclusive, Autofluor counter 23697
C=CCn1c(O)c(C(CC)=Nc2ccccc2NC(=O)CC)c(=O)[nH]c1=O	BoNT A protease inconclusive, Autofluor counter 20357
CCOC(=O)c1ccc(NC(=O)[C@@H]2CCC(=O)N2C2OC(=O)c3c2ccc(OC)c3OC)cc1 (some centres not stated)	none
CNC(=S)NCc1ccc2[nH]c(C)cc2c1	none
Cc1ccc(Cn2nc(C(=O)Nc3ccc(Br)cc3)cc2C)cc1	none
CC(C)C(C)NC(=O)CSc1nnc(-c2c[nH]c3ccccc23)o1 (configuration not stated)	none
COc1cccc(NC(=O)C2CCN(S(=O)(=O)c3ccc4c(c3)OCCO4)CC2)c1	Autofluor counter 22969
CC1(C)NC(=O)N(CC(O)CN2C(=O)NC(C)(C)C2=O)C1=O	Autofluor counter 23204
Cc1nc(CCNC(=O)C2CCC(=O)N(CCc3cccc(F)c3)C2)sc1C (configuration not stated)	none
COc1ccccc1C1C(C(=O)NCc2ccccc2)=C(C)Nc2ncnn21 (configuration not stated)	none
O=C(CSc1nnnn1-c1ccccc1)NCc1cccs1	Autofluor counter 16730
O=c1ncn(-c2cccc([N+](=O)[O-])c2)c2ccccc12	BoNT-F LC inh inconclusive
COc1ccc(NC(=O)CN(C)C(=O)CSc2nc3ccccc3s2)cc1	BH1578 lux ind 20.0
COc1ccc(CCNC(=O)C2CC(=O)N(C3CCCCCCC3)C2)cc1OC (configuration not stated)	Autofluor counter 24165
CC(C)CCNC(=O)C1CCC(=O)N1C(C)C (configuration not stated)	none
Cc1ccccc1N(C(=O)CNC(=O)c1ccco1)C(C(=O)NC1CCCC1)c1ccncc1 (configuration not stated)	none
C/C(=N/NS(=O)(=O)c1ccc(Br)cc1)c1cccc(NC(=O)C2CC2)c1	none
O=C1CC2c3ccccc3CCN2C(=O)CN1Cc1ccccc1 (configuration not stated)	none (no result: BH1578 lux ind)
CCCc1ccc(-c2cc(C(=O)NCCc3ccc(S(N)(=O)=O)cc3)c3ccccc3n2)cc1	Autofluor counter 22125
CCOC(=O)/C(C#N)=C/c1cc2ccccc2nc1N1CCCCC1	BoNT A protease 31
CCOc1ccccc1CN1CCNC(=O)C1CC(=O)N(C)C1CCOCC1 (configuration not stated)	none
COc1ccccc1-c1nc(C#N)c(N2CCN(c3cccc(Cl)c3)CC2)o1	Autofluor counter 25154
NNC(=O)c1nc(-c2ccccc2)n2c1CCCCC2	BoNT A protease inconclusive, Autofluor counter 20671
CC1CCCC(NC(=O)CCC(=O)N2CCOc3ccccc32)C1C (configuration not stated)	none
Cc1ccsc1C(=O)NC(C)c1ccc2c(c1)OCO2 (configuration not stated)	Autofluor counter 22863
CCC(=O)OCCNc1cc(Sc2nc3ccccc3s2)c2nonc2c1[N+](=O)[O-]	BoNT A protease inconclusive
CC(OC(=O)CN(C)S(=O)(=O)c1ccc(Cl)cc1)C(=O)Nc1cccc(Cl)c1 (configuration not stated)	none
Cc1cccc(NC(=O)c2ccccc2NC(=O)c2ccccc2)n1	BoNT-F LC inh inconclusive
Cn1c(=O)oc2cc(S(=O)(=O)NCCC(=O)NCCc3ccccc3)ccc21	Autofluor counter 20294
Cc1cc(C(F)(F)F)c(C#N)c(SCC(=O)Nc2nc3ccccc3s2)n1	none
C/C=C/c1ccc(OCCOc2ccc(C=O)cc2)c(OC)c1	none
CCOc1ccccc1NC(=O)c1ccc(NC(=O)c2ccco2)cc1	none (no result: BH1578 lux ind)
Cc1ccc(OCC(=O)Nc2ccc(N3CCN(C(=O)c4ccco4)CC3)cc2)cc1	none
NS(=O)(=O)c1ccc(CCNC(=O)[C@@H]2CCCN2S(=O)(=O)c2ccccc2F)cc1	none
O=C1C(=O)N(CCCn2ccnc2)C(c2cccnc2)/C1=C(/O)c1ccc(F)cc1 (configuration not stated)	Autofluor counter 23173
CC(C(=O)Nc1nc2ccccc2s1)n1cc([N+](=O)[O-])cn1 (configuration not stated)	none
CCn1cnc2c1c(=O)n(CC(=O)O)c(=O)n2Cc1ccccc1	none
CC(C)c1ccccc1NC(=O)COC(=O)CCN1C(=O)/C(=C\C=C\c2ccccc2)SC1=S	BoNT A protease 40
CC(CCN1C(Nc2ccccc2)=NC[C@@H]1C)c1ccccc1 (some centres not stated)	none
Cc1ccc(N(C(=O)Cn2nnc(-c3ccc(F)cc3)n2)C(CC(C)C)C(=O)NCC2CCCO2)cc1 (configuration not stated)	Autofluor counter 23138
Cc1cc(C)nc(SCC(=O)Nc2ccc(S(=O)(=O)NCCO)cc2)n1	Autofluor counter 23188
CCC(C)[C@H](NC(=O)NC1CCN(Cc2ccccc2)CC1)C(=O)OC (some centres not stated)	Autofluor counter 22325
Cc1cccc(OCc2nc(-c3nonc3N)no2)c1C	BoNT A protease inconclusive, Autofluor counter 22795
Cc1c(C(=O)N(C)C(C)c2ccccn2)oc2c(F)cccc12 (configuration not stated)	none
Cc1ccc2cc(/C=C(\C#N)C(N)=O)c(N3CCCCC3)nc2c1	none
CCOC(=O)c1nn(-c2ccc(OCC)cc2)c2nc(CC(C)C)c(C#N)c(=O)n12	Autofluor counter 16776
Cc1c(C=O)c2ccccn2c1C(=O)c1ccccc1	none
COc1ccc(C(=O)Nc2ncc3c(n2)CC(C)CC3=O)cc1 (configuration not stated)	none
CC(/C=N/n1c(-c2cccnc2)n[nH]c1=S)=C\c1ccccc1	Autofluor counter 16837
O=C(O)c1ccc(-c2ccccn2)s1	none
COc1cccc(C2=NOC(C(=O)NCc3ccccn3)C2)c1 (configuration not stated)	none
CCC(=NCc1ccccc1)c1c(C(F)(F)F)[nH]n(-c2nc3ccccc3s2)c1=O	Autofluor counter 16663
Cc1cc2oc(=O)cc(-c3ccccc3)c2c(C)c1-c1ccc(CO)cc1	none
CCCc1nc2c(C)ccc(C)c2c(N)c1CC	BoNT A protease inconclusive, Autofluor counter 22777
Cc1ccc(Cn2c(N)c(S(=O)(=O)c3cccs3)c3nc4ccccc4nc32)cc1	Autofluor counter 18251
CC(C)(C)NC(=O)CN(C(=O)CS(=O)CC(=O)Nc1ccc(F)cc1)c1ccc(Cl)cc1 (configuration not stated)	BoNT A protease inconclusive, Autofluor counter 20135
O=C(Nc1ccc(N2CCOCC2)nc1)c1ccc(Cl)cc1	Autofluor counter 22714
O=C(O)C1CC(=O)N(c2ccc(OCc3ccccc3)cc2)C1 (configuration not stated)	Autofluor counter 21268
Cc1cccnc1NC(=O)C12CCC(C)(C(=O)O1)C2(C)C (configuration not stated)	Autofluor counter 22033
